High-throughput results as filed in PubChem BioAssay.
Hits are enriched below; roughly 6.8% of the tested compounds scored in any of these assays.
USP10 inh = human USP10 deubiquitinase inhibition. AID 1645856. inhibition, % at 20 µM. Q14694. 47,000 tested, 1.1% active. purified USP10, Ub-rhodamine fluorescence, 60 min
OTUD3 inh = human OTUD3 deubiquitinase inhibition; Q5T2D3; purified OTUD3, Ub-rhodamine fluorescence, 2 h; inhibition, % at 25 µM; 47,000 tested, 0.7% active; AID 1645858
Target sequence (Q5T2D3 whole entry, looked up): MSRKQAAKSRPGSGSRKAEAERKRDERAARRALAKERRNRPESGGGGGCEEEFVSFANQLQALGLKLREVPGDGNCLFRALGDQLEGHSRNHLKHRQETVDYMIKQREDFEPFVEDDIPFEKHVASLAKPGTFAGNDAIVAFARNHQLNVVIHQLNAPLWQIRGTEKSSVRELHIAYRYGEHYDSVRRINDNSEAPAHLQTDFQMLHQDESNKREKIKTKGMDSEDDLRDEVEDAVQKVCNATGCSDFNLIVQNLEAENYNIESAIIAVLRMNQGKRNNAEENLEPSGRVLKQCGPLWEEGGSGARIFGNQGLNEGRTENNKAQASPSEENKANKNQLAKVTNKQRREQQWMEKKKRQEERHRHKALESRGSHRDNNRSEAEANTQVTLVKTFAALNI
UCHL1 inh = inhibitors of human UCHL1 deubiquitinase; P09936; purified UCHL1, Ub-rhodamine cleavage fluorescence; inhibition, % at 20 µM; 47,000 tested, 0.2% active
USP7 block = blocks human USP7 ubiquitin-rhodamine cleavage; Q93009; purified USP7, Ub-rhodamine cleavage fluorescence; inhibition, % at 20 µM; 47,000 tested, 0.3% active
USP28 block = blocks human USP28 ubiquitin-rhodamine cleavage; 47,000 tested, 3% active; AID 1645857; inhibition, % at 25 µM; purified USP28, Ub-rhodamine cleavage fluorescence, 30 min; Q96RU2
USP8 inh = human USP8 deubiquitinase inhibition | inhibition, % at 20 µM | purified USP8, Ub-rhodamine cleavage fluorescence, 30 min | 47,000 tested, 4.2% active | P40818
The depositor's hits bear a star; . = not tested or not shown. No stated cut-off is given here; in the data, active means inhibition above about 30%; inactive means the rest.

SMILES	USP10 inh	OTUD3 inh	UCHL1 inh	USP7 block	USP28 block	USP8 inh
O=C(Cc1ccc(S(=O)(=O)N2CCOCC2)s1)NCc1cccc(Cl)c1	-6.4	-25.2	-20.3	-30.4	-36.4	40.2*
Cc1ccc(NC(=O)c2ccc3nn(CC(=O)Nc4ccc(C)cc4C)c(=O)n3c2)cc1	3.0	-13.0	-4.3	10.8	-19.4	52.7*
O=C(Cc1ccc(Cl)c(Cl)c1)Nc1cccc2ncccc12	-14.3	-42.5	-14.5	-14.5	2.4	0.7
O=C(COC(=O)C1(c2ccc(Cl)cc2)CCCC1)Nc1ccc2c(c1)OCO2	16.0	28.7	8.9	15.1	19.5	36.2*
CCCCNC(=O)CCCn1c(=O)c2ccccc2n(CC(=O)NCCC2=CCCCC2)c1=O	7.5	9.8	0.0	-23.2	9.8	0.0
O=C(O)CCSC1CCc2ccccc2NC1=O (centres undefined)	0.0	-3.5	-1.5	-0.4	-22.9	1.8
Cn1c(-c2nnc(SCC(=O)Nc3ccccc3F)o2)cc2ccccc21	6.7	22.3	1.0	4.2	41.1*	26.3
Cn1c(=O)n(CC(=O)NCc2cccc(F)c2)c2cccnc21	-2.6	0.3	-0.5	-0.7	.	-5.9
O=C(NCc1noc(-c2ccc(F)cc2)n1)c1coc(-c2ccccc2)n1	1.1	2.6	0.5	3.9	0.7	-76.3
Cc1ccc(C(=O)Nc2ccc(C)n(CC(=O)N3CCN(c4ccccn4)CC3)c2=O)cc1	-1.6	14.0	2.4	0.8	15.9	19.6
COc1cccc2c1OC(C)(C)[C@H]1CC3(CCN(C(=O)c4cncc(O)c4)CC3)CO[C@H]21	1.1	-1.4	-4.0	1.6	0.0	-9.8
Cc1ccccc1CN1C[C@@H]2OCC(=O)N(CC(N)=O)[C@@H]2C1	2.4	-0.6	-4.2	0.2	-4.6	0.8
O=C(Nc1ccc(N2CCN(Cc3ccc(F)cc3)C2=O)nc1)C1CCC1	-0.7	22.5	3.0	3.8	38.4*	28.4
O=C(COc1coc(CN2CCc3ccccc3C2)cc1=O)Nc1ccccc1F	-8.7	-9.2	-8.2	-14.0	-7.2	-6.3
CN(C)c1ccc(C(=O)Nc2ccc(S(=O)(=O)N3CCCC3)cc2)cc1	0.3	0.3	-1.3	0.0	42.2*	-1.1
Cc1nn(-c2ccccc2)c(C)c1C(=O)OCC(=O)Nc1cccc(Br)c1	7.4	5.4	0.4	-7.2	81.0*	3.5
Cc1cccc(NC(=O)c2sc3nc(-c4ccccc4)cn3c2C)c1	-7.1	-20.6	-37.6	-30.5	-10.0	-10.2
Cc1ccc2nc(-c3ccccc3O)c(Nc3ccc(Cl)cc3)n2c1	5.8	6.3	-0.1	-5.5	-3.7	76.1*
CC(=O)CN1CC2(CCN(C(=O)CC(C)C)CC2)COc2ccccc2S1(=O)=O	-4.9	4.2	3.8	4.5	2.5	-4.6
CCc1noc(-c2ccn3c(CC(=O)Nc4ccccc4)nnc3c2)n1	4.8	-12.2	-0.4	0.0	-14.0	2.2
CC(=O)c1ccc(N(C(=O)c2cnccn2)C(C(=O)NC2CCCCC2)c2ccc(F)cc2)cc1 (centres undefined)	-1.1	-2.2	-51.1	-7.8	-13.1	-15.5
NC(=O)C1(N2CCCCC2)CCN(C(=O)c2[nH]nc3c2CCc2ccccc2-3)CC1	-5.1	-11.0	3.9	4.4	11.3	86.5*
O=C(CC1CCCC1)Nc1cc(F)c2nc(N3CCOCC3)ccc2c1	-4.2	3.1	-0.1	-2.4	5.3	70.7*
CC(C)OCCCN1C(=O)c2[nH]nc(-c3ccccc3O)c2C1c1cccc(Cl)c1 (centres undefined)	24.5	8.6	9.5	0.6	3.9	54.9*
CC(C)Nc1ncnc2c1c(C(=O)N1CCOCC1)c1ccccn12	-8.7	-15.6	-6.0	-9.2	-20.0	16.6
SMILES	USP10 inh	OTUD3 inh	UCHL1 inh	USP7 block	USP28 block	USP8 inh
Cc1cccc(C(=O)Nc2c(C)nc3ccccn3c2=O)c1	-2.3	9.2	3.7	0.2	6.0	17.2
CC(C)NC(=O)N1CCC2(C1)c1ccccc1S(=O)(=O)N2CC1CC1 (centres undefined)	-2.2	5.3	0.1	3.7	1.0	-38.4
O=C(Nc1cc(F)c2nc(N3CCOCC3)ccc2c1)C1CCCC1	-3.2	-9.0	-0.9	-5.5	-16.9	56.6*
COCCN(Cc1ccccc1)C(=O)c1ccc(-c2ccc(F)cc2)o1	6.6	7.4	2.7	-34.9	-0.1	-7.6
Cc1ccnc2nc(C(=O)N(Cc3ccccc3)Cc3nc4ccccc4c(=O)[nH]3)nn12	-2.9	-166.1	-12.7	-7.6	-238.4	-116.4
CN(Cc1ccc2c(c1)OCO2)C(=O)Cn1cnc2sc(-c3ccccc3)cc2c1=O	4.3	-96.6	-6.3	4.6	-70.9	55.0*
CC(=O)N1CCc2cc(S(=O)(=O)NC(Cc3ccccc3)C(=O)Nc3cccc(Cl)c3C)ccc21 (centres undefined)	54.8*	37.9*	11.2	25.9	70.3*	47.3*
CC(C)c1ccc(CNc2nc3nc(CN4CCOCC4)cc(=O)n3[nH]2)cc1	-5.5	1.8	-4.4	0.4	3.5	21.5
CC(C)c1nc2c(c(=O)c3ccccc3n2C)c(=O)n1CCc1ccccc1	6.8	2.1	-1.8	-10.0	35.0*	0.9
O=C(Nc1ccc2c(c1)CCC2)c1cc2ccccc2s1	10.0	16.5	6.5	7.3	33.2*	-3.1
COc1cccc(-n2cnc3cc(C(=O)NC4CC4)ccc3c2=O)c1	1.5	-0.6	10.8	-7.0	-4.3	92.2*
Cc1cc(C)n(CC(=O)NCCc2ccc(Cl)cc2)c(=O)c1C#N	2.3	13.5	1.4	1.6	18.0	0.0
CC(C)N1CC[C@@H]2[C@H]1C(=O)NC[C@H](CCC(=O)N1CCOCC1)N2C	2.2	-3.4	0.5	-0.1	-3.3	9.5
O=C(NC1CCCc2ccccc21)c1ccc(Br)o1 (centres undefined)	-7.8	-10.2	-6.4	-3.7	-17.5	15.9
CC(=O)c1cccc(NC(=O)c2ccc(OC3CSC3)cc2)c1	9.9	12.3	3.0	6.0	15.0	-20.4
O=C1c2c(O)c(Cl)cc3c2[C@@]2(Oc4ccc(O)c5c4[C@]3(O2)[C@@H]2O[C@@H]2C5=O)[C@@H]2O[C@H]12	39.9*	88.7*	84.0*	82.0*	90.2*	27.1
CCc1ccc(S(=O)(=O)N2Cc3ccnn3CC(COC)C2)cc1 (centres undefined)	-0.5	0.1	0.1	-0.1	-1.8	-37.2
CC(C)CCN1C(=O)C2C(C(=O)Nc3ccc(Oc4ccccc4)cc3)C3C=CC2(O3)C1C(=O)NC1CCCCC1 (centres undefined)	10.0	30.1*	4.0	-96.7	17.9	30.5*
COc1ccc(-c2nnc(SCc3ccc(C#N)cc3)o2)cc1	6.4	-0.7	0.3	-45.1	1.4	-0.2
